Calls of active or inactive are those of the source. How the source made its calls: active means hit-call score of the fitted dose curve at least 0.9, where 1 is the maximum; inactive means score below 0.9.
Assay: CCTE_Harrill_HTTr_Apoptosis_MCF7: CCTE's 6-hour Apoptosis Assessment for the High-Throughput Transcriptomics (HTTr) Platform, in MCF-7 cells cultured in DMEM + 10% fetal bovine serum, Harrill Lab (AID 2284011)
Source text: This is a cell-based assay that evaluates apoptosis using high content imaging to evaluate activation of caspase-3/7 using the CellEvent Caspase 3/7 Green detection reagent in 384-well format.One of seven assay components measured from the CCTE_Harrill_HTTr_Apoptosis assay. This was part of a full screening experiment. This is a cell-based assay that evaluates apoptosis in MCF-7 cells cultured in DMEM + 10% fetal bovine serum. High content imaging is used to evaluate activation of caspase-3/7 using the CellEvent Caspase 3/7 Green detection reagent. Measurements are taken at 6 hours after chemical dosing in 384-well format.The assay component endpoint CCTE_Harrill_HTTr_Apoptosis_MCF7 was analyzed with bidirectional fitting relation to DMSO as the negative control and baseline of activity. Using a type of viability reporter, gain-of-signal activity can be used to evaluate activation of caspase-3/7 using the CellEvent Caspase 3/7 Green detection reagent to understand changes in apoptosis. To generalize the intended target to other relatable targets, this assay endpoint is annotated to cell cycle, where the subfamily is apoptosis.
Chemicals were tested in MCF7 cells in an eight point dilution series with a six hour exposure duration.

| SMILES | outcome |
| --- | --- |
| CNC(=O)Oc1cc(C)c(SC)c(C)c1 | inactive |
| Nc1ccccc1 | inactive |
| CCCCC(CC)COC(=O)c1cc(Br)c(Br)c(Br)c1Br (stereo not given) | inactive |
| Cc1ccc(N(SC(F)(Cl)Cl)S(=O)(=O)N(C)C)cc1 | inactive |
| CN(C)C(=O)C(c1ccccc1)c1ccccc1 | inactive |
| CC1(C)[C@H](C(=O)O[C@H](C#N)c2cccc(Oc3ccccc3)c2)[C@@H]1C=C(Br)Br | inactive |
| N#Cc1sc2c(=O)c3ccccc3c(=O)c=2sc1C#N | inactive |
| O=[N+]([O-])c1ccccc1Cl | inactive |
| c1ccc2cc3c(cc2c1)-c1cccc2cccc-3c12 | inactive |
| COCCOC(C)=O | inactive |
| BrC(Br)Br | inactive |
| CCOP(=S)(OCC)Oc1cnc2ccccc2n1 | inactive |
| O=C(O)CCCOC(=O)c1ccccc1C(=O)O | inactive |
| [O-][Cl+3]([O-])([O-])O | inactive |
| Oc1cc(Cl)ccc1Cl | inactive |
| O=S(=O)(O)O | inactive |
| O=C1C(Cl)=C(Cl)C(=O)C(Cl)=C1Cl | inactive |
| COc1cccc([C@@]2(O)CCCC[C@@H]2CN(C)C)c1 | inactive |
| CCCN(CC1CC1)c1c([N+](=O)[O-])cc(C(F)(F)F)cc1[N+](=O)[O-] | inactive |
| COc1ccc(CO)cc1 | inactive |

| SMILES | outcome |
| --- | --- |
| CCC(C)(C)O | inactive |
| O=S(=O)(c1ccccc1)c1ccccc1 | inactive |
| OCCSSCCO | inactive |
| CCOC(=O)NC(=S)Nc1ccccc1NC(=S)NC(=O)OCC | inactive |
| COc1cccc2c1cc([N+](=O)[O-])c1c(C(=O)O)cc3c(c12)OCO3 | inactive |
| CNC(=O)Oc1cccc(C(C)C)c1 | inactive |
| Cc1ccc2cc(C)ccc2c1 | inactive |
| CC(C)(O)C#N | inactive |
| CCc1cc(C)cc(CC)c1-c1c(OC(=O)C(C)(C)C)n2n(c1=O)CCOCC2 | inactive |
| COc1ncc(F)c2nc(S(=O)(=O)Nc3c(F)cccc3F)nn12 | inactive |
| CNC(=N[N+](=O)[O-])NCC1CCOC1 (stereo not given) | inactive |
| O=C(NC(=O)c1c(F)cccc1F)Nc1ccc(Oc2ccc(C(F)(F)F)cc2Cl)cc1F | inactive |
| FC(F)(F)c1ccc(OCCCOc2c(Cl)cc(OCC=C(Cl)Cl)cc2Cl)nc1 | inactive |
| CCCC(C)(COC(N)=O)COC(=O)NC(C)C (stereo not given) | inactive |
| Cc1ccc2cc3c(ccc4ccccc43)c3c2c1CC3 | inactive |
| [Cl-].[Cl-].[Cl-].[Fe+3] | inactive |
| O=C(O)CCCc1ccc(N(CCCl)CCCl)cc1 | inactive |
| CCCOC(=O)c1ccccc1C(=O)OCCC | inactive |
| Cl | inactive |
| O=C(CCl)c1ccccc1 | inactive |
